# Screening data: PubChem, several laboratories
# A selection: hits, their analogues and other compounds. The true share with any hit is near 1.6%.
# STAT1 inh = inhibitors of IFN-gamma induced STAT1 signaling; inhibition, % at 5.5 µM; NIH 3T3 STAT1-luciferase reporter, luminescence; hit rate 0.35% among 200,000;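 active means inhibition above a set limit, the mean inhibition across all tested compounds plus 3 SD, cut at about 34% in these data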;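 further: 0% = IFN-gamma with DMSO and 100% = IFN-gamma with 300 µM nifuroxazide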
# STAT3 blocker = inhibitors of IL-6 induced STAT3 signaling; U3A cells, IL-6 STAT3-luciferase reporter, luminescence; host cell line lacks STAT1; inhibition, % at 5.5 µM; hit rate 0.89% among 190,000; AID 862;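 active means inhibition above the mean inhibition across all screened compounds plus 3 SD, cut at about 44% in these data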;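 further: 0% = DMSO only wells and 100% = 100 µM nifuroxazide control wells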
# PPC-1+TRAIL kill = kills PPC-1 cancer cells in the presence of TRAIL. PPC-1 cells + TRAIL, ATPLite viability luminescence. hit rate 0.41% among 220,000. cell killing (% activity), % at 4 µM or 5 µM;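 active means cell killing above 50% in the first pass at 4 µM, then a duplicate retest at 5 µM averaging 50% or more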;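 further: plate controls were cells with TRAIL plus DMSO for no effect and medium-only wells lacking cells for full effect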
# Platelet DG rel = platelet dense granule release activity | human platelet-rich plasma, SFLLRN dense granule ATP release, luminescence | inhibition, %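 (compounds screened at 7.5 µM in platelet-rich plasma)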 | hit rate 0.22% among 300,000 | AID 1663;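 active means mean replicate score, as percent of positive control, at or above 50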
# C8 TRAIL sens = caspase-8 TRAIL sensitization; NB7+C8 cells + TRAIL, ATPlite viability luminescence; inhibition (viability loss, TRAIL sensitization), % at 10 µM; hit rate 1% among 360,000;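 active means compounds causing at least 50% loss of cell viability in the single-dose screen, relative to plate controls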
# Starred values were filed as active, the others as inactive; . = no result given.
SMILES,STAT1 inh,STAT3 blocker,PPC-1+TRAIL kill,Platelet DG rel,C8 TRAIL sens
O=C(CSc1ccccn1)Nc1nonc1[N+](=O)[O-],.,.,.,0,54*
O=C(N/N=C/c1sc2ccccc2c1O)c1ccccc1,-26,-15,27,22,53*
Cc1c(C(=O)N2CCCCC2)c(S(=O)(=O)N(C)Cc2ccccc2)c(C)n1C,.,.,.,56*,4
O=C(O)c1ccc(COc2cccc(CO)c2)cc1,-7,-10,6,75*,1
CCNC(=O)C1(C)CCN(C(=O)c2c(F)cccc2F)C1 (centres undefined),.,.,.,.,-2
CC(C)c1ccc(/C=C/c2ccc(=O)n(C)n2)cc1,-37,36,39,10,62*
CSc1nc2ccc(NC(=O)c3ccccn3)cc2s1,.,.,.,-6,82*
COc1cc(/C=C/C(=O)NC(=O)c2ccccc2O)ccc1OC(C)=O,.,.,.,-2,39
CC(C)C(=O)N1CCC1(C)C(=O)Nc1ccccc1OC(F)F (centres undefined),.,.,.,.,0
Cc1nc(NC(=O)C(C)(C)C)sc1C(=O)Cn1cc(-c2ccc(C(C)(C)C)cc2)nn1,.,.,.,.,-8
Cc1coc2c1C(=O)C(=O)c1c-2ccc2c1CCCC2(C)C,-20,.,-3,-1,33
CCc1ccc(-c2cc(C(=O)O)c3ccccc3n2)s1,.,.,.,5,68*
CCN(C(=O)COC(=O)c1cc(-c2ccc3cc(OC)ccc3c2)nc2ccccc12)C1CCS(=O)(=O)C1 (centres undefined),-18,8,83*,15,.
CC(C)C(=O)N1CCC1(C)C(=O)NCc1ccc(C(C)(C)C)cc1 (centres undefined),.,.,.,.,2
COC(=O)N/N=C/c1cc(Br)ccc1O,2,24,-5,6,1
Cc1cc(C(=O)N/N=C2\CC(=O)c3ccccc32)c(C)n1-c1ccccc1,-43,14,18,7,54*
Cc1ccc2nc(NC(=O)c3ccccc3F)sc2c1,.,.,.,0,58*
COC(=O)c1nc(NC(=S)NC(=O)c2cccs2)sc1C,.,.,.,3,50*
COc1ccc(CN(C(=O)CSc2nnc(-c3ccccc3C)o2)c2ccc(F)cc2)cc1,3,9,28,6,95*
COc1cccc(C(c2nnnn2C2CCCC2)N2CCN(C/C=C/c3ccccc3)CC2)c1OC (centres undefined),.,.,.,.,-4
COc1ccc(C2NC(=O)c3n[nH]c(C)c32)c(OC)c1 (centres undefined),-4,9,-17,62*,-7
O=C(Nc1ccc(N2CCOCC2)cc1)c1csc([C@H]2C[C@H](O)[C@@H](CO)O2)n1,.,.,.,.,32
CCCCNC(=O)c1cn(C)c2ccc(S(=O)(=O)N3CC(C)CC(C)C3)cc2c1=O (centres undefined),.,.,.,-9,56*
Cc1ccoc1C(=O)Nc1ccc2ccccc2c1,.,.,.,29,54*
CN1C=CC(=C2C(=O)c3ccccc3C2=O)C=C1,-20,42,46,1,.
SMILES,STAT1 inh,STAT3 blocker,PPC-1+TRAIL kill,Platelet DG rel,C8 TRAIL sens
CCOC(=O)CC1(C)Oc2cc(Cl)ccc2N1S(=O)(=O)c1ccc(C)cc1 (centres undefined),.,.,.,.,11
Cc1cc(-c2ccccc2)nc(N/N=C/c2ccccc2)n1,.,.,.,1,65*
CCOC(=O)[C@]12CCC=C1N(Cc1ccc(Cl)cc1Cl)C(=O)[C@H](CC(=O)N1CCOCC1)C2,.,.,.,.,-1
Oc1ccc(-c2nnc(SCC3CCCCC3)o2)cc1,-21,12,15,0,72*
CCC(=O)Nc1cccc(-c2ccc(N3CCN(C)CC3)nn2)c1,.,.,.,-23,10
Cc1ccc2sc(N(CCCN(C)C)C(=O)CCS(=O)(=O)c3ccccc3)nc2c1C,.,.,.,6,51*
CC(C)(C)Nc1ncnc2c1cnn2-c1ccccc1,.,.,27,-9,60*
Cc1cc(C)n(-c2ccc(C(=O)Nc3nc4ccccc4s3)cc2)n1,-80,6,-7,-2,21
O=C(Nc1nnc([C@@H]2C[C@H](O)[C@@H](CO)O2)s1)c1cccc(OC(F)(F)F)c1,.,.,.,.,-1
COc1ccc(N=Cc2ccccc2O)cc1,.,.,.,.,-10
Cc1sc(=NC(=O)c2ccco2)n(C)c1-c1ccc(F)cc1,-30,26,34,1,60*
COC(=O)C(C#N)c1nc2ccccc2nc1N1CCN(Cc2ccc3c(c2)OCO3)CC1 (centres undefined),.,.,20,56*,.
O=c1cc(-c2ccco2)oc2c1ccc1ccccc12,-7,11,10,-3,7
CC(O)c1nc2ccccc2n1C/C=C/c1ccccc1 (centres undefined),-4,0,-7,-5,-18
Cc1c(Cl)ccc2c(C(=O)NCCN3CCCCC3)cc(-c3ccccn3)nc12,-20,-42,30,-5,3
O=C(Nc1nc2ccccc2c2nc3ccccc3n12)c1ccc(F)cc1,14,3,6,-1,.
Cc1ccc(NC2=C(N3CCCCC3)C(=O)c3ccccc3C2=O)cc1,-8,4,12,10,36
COC(=O)C1CC(C(=O)OC)C2C(C(=O)OC)CC(C(=O)OC)C12 (centres undefined),.,.,.,.,-6
Cc1cccc(N2CCN(S(=O)(=O)c3ccc4c(c3)CCCN4C(=O)C3CCC3)CC2C)c1 (centres undefined),.,.,.,7,13
CCOc1ccc(C(=O)C(C)OC(=O)c2nc(Cl)ccc2Cl)cc1 (centres undefined),.,.,.,-8,4
CC(=O)c1ccc(NC(=O)Nc2ccncc2)cc1,0,19,-1,-3,19
Cc1ccc(Nc2nc(N)c3ccccc3n2)cc1C,.,.,.,44,79*
CC(=O)c1sc2nc(-c3cccs3)ccc2c1N,-21,-5,5,1,-8
O=C(Nc1ncccn1)c1cc(-c2ccc(F)cc2)nc2ccccc12,-6,-1,8,3,6
Cc1cc(C)c(NC(=O)C2CC(=O)N(C3CCCC3)C2)c(C)c1 (centres undefined),.,.,.,.,20
CCCSc1cc(NCCOC(=O)CCC)c([N+](=O)[O-])c2nonc12,-8,-6,11,-3,-5
O=C(Nc1ccc(S(=O)(=O)N2CCOCC2)cc1)c1ccc(F)cc1,.,.,.,4,-10
N#Cc1nc(NCC(F)F)nc(Nc2cc(F)cc(F)c2)n1,.,.,.,.,50*
CCOC(=O)c1ccc(N2C(=O)C3C(/C=C/c4ccccc4)OC4(C(=O)c5ccccc5C4=O)C3C2=O)cc1 (centres undefined),0,-4,55*,-5,-10
